Many of the other results were omitted from the sample, so hits are more common in it than they were.
ERK EGF inh = blocks ERK signaling stimulated by EGF; hit rate 0.41% among 130,000; AID 1454; Potency, µM (titrated, usually from 11.5 µM), for inactives: at the top dose activity change, negative = inhibition, most hits filed as inhibitors; HEK293-V1b, EGF-stimulated phospho-ERK AlphaScreen; active = well fitted inhibition curve with a large enough effect;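 note: plate controls were stimulated vehicle wells for no effect and unstimulated vehicle basal for full effect; nearly all actives have a fitted effect of over 55% in size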
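Stably V1b-transfected HEK293 cells; 30 min compound, then EGF 25 nM final for 5 min at 37C; 10 min lysis; phospho-ERK by AlphaScreen after 5 hr beads at room temperature.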
Numbers without * were called inactive; [ ] = dose if it differs, or a comment. Potency is the fitted concentration of half-maximal effect.

SMILES	ERK EGF inh
Cc1ccc(-c2csc(N/N=C/c3ccco3)n2)c(C)c1	6%
CCCCCCN1C=CC=C/C1=C/C=C(C#N)C#N	10%
COC(=O)C/C=C/[C@@H](C)[C@H](OC)c1c(Br)ccc2c1OCO2	-8%
CCCCCCN1C=C/C(=C\C=C(C#N)C#N)c2ccccc21	14µM*
O=[N+]([O-])c1ccc(Nc2ccccn2)c([N+](=O)[O-])c1	-9%
O=[N+]([O-])c1cc(C(F)(F)F)cc([N+](=O)[O-])c1NCCCN1CCOCC1	-1%
Cc1cccc(N=C2NC(=O)/C(=C/c3cccn3C)S2)c1	1%[57.5 µM]
CC(=O)N[C@H](Cc1c[nH]c2ccccc12)C(N)=O	-29%
CC(CCC(=O)O)C1CCC2C3CC[C@@H]4CCCC[C@@]4(C)C3CC[C@@]12C (stereo partly specified)	16%
COc1ccc2c(c1)O[C@H](c1ccc3c(c1)OCO3)[C@@H](OC(=O)NS(=O)(=O)c1ccc(C)cc1)C2=O	-9%
Cc1noc(C)c1C(=O)N1CCC2(CC1)CN(c1ccccn1)C2	2%
Cc1cc(N)c2ccccc2[n+]1CCCCCCCCCCCCCC[n+]1c(C)cc(N)c2ccccc21	28µM*
CC(=O)c1cnc(Nc2ccc(C)cc2)s1	-5%
Fc1ccc(C(c2ccc(F)cc2)N2CCN(C/C=C\c3ccccc3)CC2)cc1	-10%
CN(C)S(=O)(=O)c1cccc2c1C(=O)c1ccccc1C2=O	1%
COC(=O)C/C=C/[C@@H](C)[C@@H](Cc1ccccc1Br)OC	0%
O=c1cc(CN2CCN(c3cccc(Cl)c3)CC2)c2cc(O)c(-c3ccccc3)cc2o1	-7%[57.5 µM]
CC[C@H](C)C(=O)O[C@H]1C[C@H](O)C=C2C=C[C@H](C)[C@H](CC[C@@H](O)C[C@@H](O)CC(=O)O)[C@H]21	-7%
O=C1NN(c2ccccc2)C(=O)/C1=C/c1ccc(Sc2ccc(Cl)cc2)o1	28µM*
Cc1nn(C)c(C(=O)NN)c1Cl	-1%
COc1ncc2nc(-c3ccc(Cl)cc3)c(=O)n(CCc3ccccc3)c2n1	6%
Cc1cccc(N2CCN(C(=S)c3ccc([N+](=O)[O-])cc3)CC2)c1	18µM*
CN(C1=C(N2CCOCC2)C(=O)c2ccccc2C1=O)c1ccccc1	11µM*
N#Cc1cccnc1Nc1cccc(Cl)c1	-19%
Cc1nc(Cl)sc1C(=O)Nc1cccc2ccccc12	8%
SMILES	ERK EGF inh
CN1/C(=C/C(=O)C2CC2)C(C)(C)c2ccccc21	11%
Cc1[nH]n(-c2ccccc2)c(=O)c1N=Nc1ccc2c(c1)OCCO2	13µM*
COc1ccc(N2C(=O)/C(=C3/C=CC=CN3C)SC2=S)cc1	-2%
COc1ccc(-c2nc(C#N)c(NCCc3ccccc3)o2)cc1	28µM*
CN(C)S(=O)(=O)c1cccc(-c2csc(N/N=C/c3ccco3)n2)c1	22µM*
CC(Oc1ncnc2ccccc12)C(=O)Nc1cccc(S(=O)(=O)N2CCOCC2)c1 (stereo unspecified)	9%
Cc1nc(NC2CCCCC2)c2nc(-c3ccccc3)n(CCCN3CCCCC3C)c2n1 (stereo unspecified)	1%
CCC1=C2CC[C@H]3C(=O)N(c4ccccc4)C(=O)[C@H]3[C@H]2[C@@]2(C)C(=O)N(CC(=O)OC)C(=O)N2C1=O	-5%
O=C1Nc2ccccc2S/C1=C/c1cccs1	-1%[57.5 µM]
O=C(c1cnccn1)N1CCC2(CC1)CN(c1ncccn1)C2	-9%
O=C1/C(=C\c2ccc(-c3ccccc3[N+](=O)[O-])o2)C(c2ccccc2)=NN1c1ccccc1	28µM*
CO[C@@H](CCOCc1ccccc1)C[C@H]1O[C@H](C(=O)OC(C)C)C=C[C@@H]1C	-11%
COc1ccc(CCNCC(O)COc2cccc(Br)c2)cc1 (stereo unspecified)	-2%[57.5 µM]
C=CCC(C)(O)CCc1ccccc1 (stereo unspecified)	1%
COc1cccc([C@@H]2Oc3ccc(Br)cc3C(=O)[C@H]2OC(=O)NS(=O)(=O)c2ccc(F)cc2)c1	-10%
COC(=O)C1=C(C)[C@@H](O)[C@@H](C)[C@](C)(c2cc(OC)c(C)c(OC)c2COc2ccccc2)O1	-9%
NC(=S)N=Nc1c(O)[nH]c2ccccc12	7%
Cn1c(=O)c(Nc2ccc(O)cc2)c2c3c(cccc31)C(=O)c1ccccc1-2	28µM*
O=C1C(NS(=O)(=O)c2cccs2)=C(N2CCN(Cc3ccccc3)CC2)C(=O)c2ccccc21	16µM*
COC(=O)NC(C(=O)OC)(C(=O)OC)c1ccccc1	-6%
COc1cc(NC(=O)O[C@@H]2C(=O)c3cc(Br)ccc3O[C@H]2c2ccc3c(c2)OCO3)cc(OC)c1OC	-2%
CC(C)CN1CC[C@@]2(CCCN(S(=O)(=O)c3ccccc3)C2)C1	-6%
COc1ccc2[nH]cc(CCNc3nc(-c4ccc(C(=O)N(C)C)cc4)nc4ccccc34)c2c1	12%
c1ccc2c(c1)CCN(c1ncnc3nc[nH]c13)C2	8%

Screening data: PubChem BioAssay, National Center for Advancing Translational Sciences (NCATS)
